# Assay outcomes as filed in PubChem.
# NPR2 activator – GC-B (human) receptor activation | P20594 | HEK293-GC-B cells, CNP EC30, cGMP TR-FRET; 0% at EC30 CNP, 100% saturating CNP | activation, % at 10 µM | 370,000 tested, 0.11% active | AID 1920062;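 active means activation at 10 µM reaching about 35% in either raw or pattern-adjusted values, limit read from the data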
# Target sequence (P20594 whole entry, looked up): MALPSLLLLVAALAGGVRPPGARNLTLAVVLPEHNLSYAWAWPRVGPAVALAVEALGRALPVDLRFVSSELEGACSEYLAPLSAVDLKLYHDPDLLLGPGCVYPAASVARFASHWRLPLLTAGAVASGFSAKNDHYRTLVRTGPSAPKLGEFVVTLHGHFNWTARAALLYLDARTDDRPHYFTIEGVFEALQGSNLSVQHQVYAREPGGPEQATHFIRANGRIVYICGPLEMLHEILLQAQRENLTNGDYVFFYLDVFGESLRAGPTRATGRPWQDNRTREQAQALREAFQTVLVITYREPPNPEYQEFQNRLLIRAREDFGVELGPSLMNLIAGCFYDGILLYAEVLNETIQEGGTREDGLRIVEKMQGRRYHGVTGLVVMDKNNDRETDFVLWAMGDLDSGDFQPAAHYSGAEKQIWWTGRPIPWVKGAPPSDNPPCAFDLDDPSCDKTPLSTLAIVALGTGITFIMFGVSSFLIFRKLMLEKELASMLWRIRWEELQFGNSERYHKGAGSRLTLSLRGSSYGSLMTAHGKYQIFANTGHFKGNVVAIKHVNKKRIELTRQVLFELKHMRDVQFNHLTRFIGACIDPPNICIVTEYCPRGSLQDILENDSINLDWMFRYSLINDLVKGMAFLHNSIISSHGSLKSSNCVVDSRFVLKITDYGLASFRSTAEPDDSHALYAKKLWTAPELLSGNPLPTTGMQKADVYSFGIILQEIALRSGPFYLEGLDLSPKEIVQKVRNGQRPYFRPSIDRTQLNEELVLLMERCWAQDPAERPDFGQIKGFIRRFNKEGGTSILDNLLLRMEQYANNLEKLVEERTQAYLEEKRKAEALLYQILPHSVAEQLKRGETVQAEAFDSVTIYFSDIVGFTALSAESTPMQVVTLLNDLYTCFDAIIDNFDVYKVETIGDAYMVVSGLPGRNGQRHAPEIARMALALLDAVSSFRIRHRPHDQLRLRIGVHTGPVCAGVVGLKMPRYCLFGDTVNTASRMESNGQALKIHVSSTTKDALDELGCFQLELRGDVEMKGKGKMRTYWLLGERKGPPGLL
# FAS TE block – blocks the thioesterase domain of human fatty acid synthase; 360,000 tested, 0.67% active; recombinant FAS-TE, OMFH fluorogenic substrate, fluorescence endpoint; AID 602261; inhibition, % at 15 µM; P49327;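 active means compounds whose normalised, plate-corrected inhibition of enzyme fluorescence in the single-dose primary screen is 50% or more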;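 further: 0% = DMSO with enzyme and 100% = substrate without enzyme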
# NPR1 activator – GC-A (human) enzyme activation; P16066; HEK293 GC-A cells, cGMP TR-FRET, EC30 ANP; 0% at EC30 ANP, 100% saturating ANP; activation, % at 10 µM; 370,000 tested, 0.14% active; AID 1671463; in the data active means activation above about 40%
# aDG glyco act – alpha-DG glycosylation activation | 360,000 tested, 0.22% active | AID 624168 | Pro5-aDG cells, alpha-DG glycosylation AlphaScreen (IIH6); 0% Pro5, 100% B10-LARGE cell signal | activation, % at 10 µM;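 active means activation of at least 8% versus controls, or a plate z-score of at least 8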;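 further: Pro5 are CHO cells carrying HIG-tagged alpha-DG that lacks glycosylation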
# FAS-TE conf – FAS thioesterase (human) inhibition, confirmation; AID 624325; 2,300 tested, 45% active; inhibition, % at 15 µM; recombinant FAS-TE, OMFH fluorogenic substrate, fluorescence; shares compounds with FAS TE block;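 active means compounds inhibiting the enzyme by at least 50% at 15 µM in any one of the replicates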;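 further: 0% = enzyme with DMSO only and 100% = wells lacking enzyme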
# Starred values were filed as active, the others as inactive; . = no result given. Shown are actives, neighbours in structure and some others; about 1.1% of the full set was active somewhere.
SMILES,NPR2 activator,FAS TE block,NPR1 activator,aDG glyco act,FAS-TE conf
CCOC(=O)c1c(NC(=O)CSc2nc3cccnc3n2C)sc(C(C)=O)c1C,.,79.6*,.,-0.2,45.2
CC(C)c1ccc(CSc2ccc(S(=O)(=O)N3CCOCC3)cn2)cc1,5.1,68.9*,-0.5,0.1,36.5*
CCN1CCN(S(=O)(=O)c2ccc(Cl)c(C(=O)N(C)Cc3ccc(C(C)(C)C)cc3)c2)CC1,-1.5,58.9*,-0.1,-0.3,44.8*
C[C@@H]1CCCCO[C@@H](CN(C)Cc2ccccc2)[C@@H](C)CN([C@H](C)CO)C(=O)c2cc(NC(=O)Nc3cccc4ccccc34)ccc2O1,-4.1,51.7*,2.1,-0.1,14.2
CC(=O)c1cc(-c2ccc([N+](=O)[O-])cc2)c(=O)n2c1CCC2,-4.8,.,-2.7,.,.
Nc1nn(-c2ccccc2)c(N)c1N=Nc1ccccc1F,-2.4,3.6,7.4,-0.4,.
Cc1ccc(NC(=O)C2CCN(S(=O)(=O)c3c(C)noc3/C=C/N(C)C)CC2)cc1,-1.4,5.0,2.1,0.0,.
O=S(=O)(/N=C(/Sc1ccccc1)c1ccccc1)c1ccccc1,4.5,56.8*,10.4,0.7,31.6
O=C(NC1CCCC1)c1cc(COc2ccc3ncccc3c2)on1,.,-1.0,.,0.6,.
Cc1ccc(C(=O)NCCSc2ccc(Cl)cc2)cc1[N+](=O)[O-],4.4,40.4,-2.6,0.2,.
Cc1ccc([N+](=O)[O-])cc1S(=O)(=O)N(C(=O)c1ccncc1)c1ccc2oc3c(c2c1)CCCC3,-1.3,72.2*,-1.9,0.0,25.9
CCOC(=O)c1c(NC(=O)CSc2ncnc3ccccc23)sc(C(C)=O)c1C,0.0,50.1*,14.4,1.4,16.7
COc1ccc(NC(=O)N(C)[C@H]2C[C@H]3c4[nH]c5c(-c6cccc(C)c6)cccc5c4CCN3C(=O)[C@H]2[C@H](C)O)cc1,-6.0,.,-6.9,.,.
COC(=O)c1ccc(Nc2nnc(-c3ccc(C)c(S(=O)(=O)NCC4CCCO4)c3)c3ccccc23)cc1 (stereo not drawn),0.1,66.9*,4.4,0.5,21.0
CC1(C)C=C2C(N(Cc3ccc4c(c3)OCO4)C(=N)N2C(=O)OCc2ccccc2)n2c(=O)n(-c3ccccc3)c(=O)n21 (stereo not drawn),-2.1,.,1.1,.,.
CCOC(=O)[C@@]12CCCC=C1N(CCc1ccc(Cl)cc1)C(=O)[C@H]2CC(=O)NCc1ccc(OC)c(OC)c1,1.9,.,3.9,.,.
O=C(Cn1cc([N+](=O)[O-])ccc1=O)NCC1COc2ccccc2O1 (stereo not drawn),2.6,52.2*,-3.2,-0.1,54.6*
Cc1c(-c2ccccc2)oc2c(C(=O)N3CCN(c4ccc([N+](=O)[O-])cc4)CC3)cccc2c1=O,-6.5,60.2*,-7.4,1.1,10.2
COC(=O)c1cc(C(=O)OCC(=O)c2ccc3c(c2)NC(=O)CO3)cc([N+](=O)[O-])c1,4.5,57.4*,1.3,-0.1,53.0*
CCc1ccc(OC(=O)Cc2ccc(OC)c(S(=O)(=O)N3CCOCC3)c2)cc1,2.9,22.1,2.1,-0.1,.
COc1ccc(-c2cc(C(=O)Nc3sc4c(c3C#N)CCCC4)c3ccccc3n2)cc1OC,-3.1,51.6*,0.6,0.4,-0.8
CC(C)(C)c1ccc(OCC(=O)NNC(=O)Nc2ccccc2)cc1,0.5,1.7,-0.6,0.0,.
O=C(CSc1nc2ccccc2c(=O)n1-c1ccc(Cl)cc1)N/N=C/C=C/c1ccccc1[N+](=O)[O-],-9.1,79.8*,-9.7,0.4,16.6
Cc1cc(-c2nnc(SCC(=O)Nc3cccc4ccccc34)n2N)n[nH]1,-9.2,.,4.9,.,.
COc1ccc2c(c1)CN1CN(C3CCCC3)S(=O)(=O)CC21 (stereo not drawn),-3.8,.,0.6,.,.
SMILES,NPR2 activator,FAS TE block,NPR1 activator,aDG glyco act,FAS-TE conf
O=C1NC(=S)S/C1=C\c1cc2ccccc2nc1N1CCCCC1,-7.3,68.7*,0.0,0.0,51.0*
COc1ccc(C(=O)OCC(=O)N2CCc3ccccc3C2)cc1OC,-1.5,-6.1,1.8,0.6,.
CCn1cc(C(=O)NCc2ccc(C)cc2)c(=O)c2cc(S(=O)(=O)N(C)C)ccc21,0.9,56.1*,3.0,-0.1,61.7*
Cc1cc(N2CCN(C(=O)Oc3ccc(-c4ccccc4)cn3)CC2)c2ccccc2n1,7.2,.,3.2,.,.
C[C@@]12C(=O)N(c3ccc(F)cc3)C(=O)N1[C@@H]1c3ccccc3OC[C@@H]1[C@H]2c1ccccc1,-0.1,25.3,0.6,-0.2,.
CN(CCO)c1cc(NCCCN2CCC(Cc3ccccc3)CC2)c2nonc2c1[N+](=O)[O-],-7.1,67.8*,-7.6,2.5,42.5*
COc1cccc(/C=C2\CC3(OC(=O)C(C)(C)C)CCCN2C3)c1 (stereo not drawn),3.3,.,2.3,.,.
CCN=C1NC(c2ccc(F)cc2)C(C(=O)OC)=C(C)N1Cc1ccccc1C(F)(F)F (stereo not drawn),-18.1,.,-19.7,.,.
Cc1ccc(S(=O)(=O)N2CCCc3nc(-c4ccc(Br)cc4)ccc32)cc1,5.9,.,1.2,.,.
Cc1ccccc1C(=O)OC(C)C(=O)NCc1ccc2c(c1)OCO2 (stereo not drawn),2.8,0.5,-1.1,-0.1,.
COC(=O)c1ccc(S(=O)(=O)N2CCN(C(c3ccccc3)c3ccccc3)CC2)n1C,0.1,54.6*,-3.3,0.1,6.6
CC1CCN(C(=O)C2CCCN(C(=O)c3ccc4c(c3)NC(=O)CS4)C2)CC1 (stereo not drawn),-3.5,.,3.1,.,.
O=S(=O)(Nc1cccc(-c2ccc(N3CCCCCC3)nn2)c1)c1ccccc1F,-2.8,55.5*,0.7,0.0,62.1*
CC12C(=O)N(c3ccc(OC(=O)c4ccco4)cc3)C(=O)C1C1c3ccccc3C2c2ccccc21 (stereo not drawn),3.8,60.4*,-0.6,0.4,27.6
Cc1ccc(C(=O)N2CCC3(CC2)Oc2ccc(F)cc2C(=O)C32CC(c3ccccc3)=NO2)s1 (stereo not drawn),-8.2,71.8*,-9.6,0.0,22.4
CC(C)(C)c1ccc(OCCC(=O)OCC(=O)N2c3ccccc3NC(=O)C2(C)C)cc1,7.5,56.4*,3.8,0.1,65.6*
COc1ccc(CNC(=O)/C(C#N)=C2\N=C(NC(=O)c3cccs3)c3ccccc32)cc1,-4.3,51.3*,-2.8,0.2,33.5
Cc1ccc(CSc2ccc(S(=O)(=O)N3CCOCC3)cn2)cc1,2.0,4.6,0.7,0.0,.
C[C@H]1[C@@H](OC(=O)Nc2ccc(Cl)cc2)CC[C@@]23CCCN2C(=O)CCC[C@@H]13,-6.2,.,-4.9,.,.
Cc1ccc(-c2nc3ncccn3c2NC(=O)c2cccc(C)c2)cc1,2.1,.,-3.2,.,.
C[C@@]12C(=O)N(c3ccc(Cl)cc3)C(=O)N1[C@@H]1c3ccccc3OC[C@@H]1[C@H]2c1ccccc1,-3.5,32.3,-3.4,0.0,.
COc1cccc(NC(=O)COc2c(F)c(F)c(C(F)(F)F)c(F)c2F)c1,3.1,58.2*,0.6,0.1,36.7*
